Consider 60 molecules from PubChem BioAssay AID489025 (Southern Research Specialized Biocontainment Screening …, 2010).

A word on the viability: it is a read-out of living cells in per cent, often relative to untreated cells.

About 790 (34%) of roughly 2,300 compounds were called active. The list shows a part of the results. Entries with a potency or affinity are not part of this list. Unmarked numbers belong to inactive results. How the calls were made is not given here.

The nature of this assay: THP-1 cell cytotoxicity, dose response, cytotoxicity control for non-replicating M. tuberculosis project (AID 489025). The settings on record: THP-1 cell viability; series mostly up to 40 µM; viability: at the top concentration.
Consider `CCOC(=O)CN1NC2(CCCC(C)C2)NC1=S` (stereo not given), for which the “viability” value is 113%.

On to `CCOC(=O)c1cc(-c2csc(COc3ccccc3Cl)n2)on1`, for which the “viability” value is 97.5%.

Take `COCCOC(=O)c1c(C)oc2ccc(OC(=O)c3ccco3)cc12`: the “viability” value was 113%.

`CC(=O)N1CCN(C(=O)CC2OC(=O)c3ccccc32)CC1` (stereo not given): the “viability” value is 101%.

Consider `COCCn1c(C)cc(C(=O)COC(=O)c2ccc(Br)o2)c1C`, for which the “viability” value is 96.2%.

In the case of `CCCN1C(=O)SC(CC(=O)Nc2ccccc2)C1=O` (stereo not given), the “viability” value is 110%.

In the case of `Nc1nnc(Sc2ncccc2[N+](=O)[O-])s1`, the “viability” value was 103%.

Regarding `CNc1nnc(Sc2ncccc2[N+](=O)[O-])s1`, the “viability” value was 96.4%.

Take `COc1ccc(OCCSc2nnc(Cc3cccc4ccccc34)n2N)cc1`: the “viability” value is 99.5%.

As to `O=C(c1ccccc1)n1c(=O)c(F)cn(COCCBr)c1=O`, the “viability” value was 105%.

Regarding `Cc1nnc(NC(=O)c2ccc3ccccc3c2)o1`, the “viability” value is 81%.

On to `O=C(Cn1cc([N+](=O)[O-])nc1[N+](=O)[O-])N1CCN(c2ccccc2)CC1`, for which the “viability” value was 78.6%.

As to `CCOC(=O)C(Nc1ccc2ccccc2c1)C(=O)OCC`, the “viability” value was 92.3%.

Turning to `COc1cccc(NC(=O)c2cc3ccccc3oc2=O)c1`, the “viability” value was 107%.

Consider `O=c1oc2ccccc2c2c1nc(C(F)(F)F)n2-c1ccccc1`, for which the “viability” value was 123%.

With `COC(=O)CN(C#N)c1nc(SC)nc(N(C)C)n1`, the “viability” value is 108%.

Take `Cc1ccc(N2NC(=O)/C(=C/C=C/c3ccco3)C2=O)cc1C`: the “viability” value is 71.6%.

Take `O=C(NC(=S)Nn1cnc2c(cnn2-c2ccccc2)c1=O)c1ccccc1`: the “viability” value is 87.3%.

With `CCOC(=O)Cn1c2ccc(F)cc2c2nc(C)sc21`, the “viability” value was 107%.

In the case of `Cc1nnc(N/N=C/c2ccc(Br)cc2)n1N`, the “viability” value is 87.4%.

In the case of `Cc1ccccc1OCC(=O)OCC(=O)c1ccc[nH]1`, the “viability” value was 114%.

Regarding `CC1(CCc2ccc3c(c2)OCO3)NC(=O)c2ccccc2N1` (stereo not given), the “viability” value is 95.3%.

On to `O=C(COc1ccc(Br)cc1)N/N=C1/SCC(=O)N1Cc1ccco1`, for which the “viability” value was 94.1%.

On to `CCc1nnc(N/N=C/c2c(F)cccc2Cl)n1N`, for which the “viability” value is 113%.

On to `Cc1ccsc1/C=N/NC(=O)c1ccncc1`, for which the “viability” value was 112%.

Regarding `O=C(N/N=C1\CCCc2c1[nH]c1ccc(Cl)cc21)c1ccncc1`, the “viability” value is 73%.

As for `COc1ccc(C(C)=O)cc1COC(=O)c1ccc2ccccc2n1`, the “viability” value was 91.3%.

For the molecule `c1nc2n(n1)C1=C(CCCC1)C1(CCCCC1)N2`, the “viability” value is 91.4%.

Consider `CN(C)S(=O)(=O)c1ccc(C(=O)Oc2ccccc2)cc1`, for which the “viability” value was 118%.

`CCOc1ccc(NC(=O)c2nnn(CC(=O)Nc3ccccc3OC)c2N)cc1`: the “viability” value was 102%.

Take `Cc1ccc(NC(=O)CN(C)CC(=O)Nc2ccc(F)c(Cl)c2)cc1`: the “viability” value was 104%.

As for `CC1CCN(S(=O)(=O)c2cccc(C(=O)Oc3ccc([N+](=O)[O-])cc3)c2)CC1`, the “viability” value was 119%.

Take `CCOC(=O)c1ccc(NC(=O)NS(=O)(=O)c2ccc(C)cc2)cc1`: the “viability” value is 108%.

`CC(C)C(=O)Nc1cccc(-c2nc3ccccc3c(=O)o2)c1`: the “viability” value was 105%.

On to `CCOC(=O)Cn1c(C)c(Br)c(=O)c2cccc(C)c21`, for which the “viability” value was 115%.

`CN(C)Cc1ccccc1Sc1ccc(Br)cc1`: the “viability” value was 84.7%.

`FC(F)(F)c1nc(SCc2ccc(Cl)cc2Cl)n[nH]1`: the “viability” value is 87%.

`O=C(CN1CCCCC1)Nc1nnc(-c2ccc([N+](=O)[O-])cc2)s1`: the “viability” value is 91.4%.

`O=[N+]([O-])c1ccc(CN2CCN(c3ccccc3Cl)CC2)o1`: the “viability” value was 88.2%.

Turning to `Cc1ccccc1N1CCN(Cc2ccc([N+](=O)[O-])o2)CC1`, the “viability” value was 78.2%.

Take `COC(=O)COc1ccc(S(=O)(=O)N2CCN(c3ccccc3F)CC2)cc1`: the “viability” value is 84.8%.

For the molecule `Cc1cc2cc(CNC(=O)C3CCCC3)ccc2n1C`, the “viability” value was 99.3%.

On to `O=C(CN1CCN(c2ccccc2)CC1)Nc1nnc(-c2ccccc2)s1`, for which the “viability” value is 111%.

`O=C(Oc1ccccc1)c1ccc(COC(=O)c2cnccn2)cc1`: the “viability” value was 122%.

For `Cc1ccc(CNC(=O)c2cnccn2)cc1`, the “viability” value was 98.6%.

Take `COc1ccccc1C1=Nn2c(nnc2C2CCCCC2)SC1`: the “viability” value is 82.8%.

As to `O=C(Nc1ccc(Cl)cn1)C1COc2ccccc2O1` (stereo not given), the “viability” value is 120%.

Turning to `O=c1oc(-c2cccs2)nc2c1cnn2-c1ccccc1`, the “viability” value was 114%.

`Cc1ccccc1Cn1cc(NC(=O)c2noc(C(C)C)c2[N+](=O)[O-])cn1`: the “viability” value is 124%.

Consider `COc1ccc(CN=C(C#N)C2=C(O)c3ccccc3C2=O)cc1`, for which the “viability” value is 104%.

As for `CC(C)CN1C(=O)CC(Sc2ccccc2C(=O)O)C1=O` (stereo not given), the “viability” value is 105%.

With `CC(=O)c1c(C)n(C)c2ccc(OC(=O)c3ccco3)cc12`, the “viability” value was 115%.

Take `Cc1ccc(NC(=O)CCSc2nnc(Cc3ccccc3)o2)cc1`: the “viability” value was 99.4%.

Take `O=C(NCc1ccccc1CN1CCCC1)c1cc2ccccc2o1`: the “viability” value was 102%.

In the case of `Oc1ccc(Cl)cc1CNCc1ccc(F)cc1`, the “viability” value is 87.3%.

On to `Brc1ccc(-c2ccc(CNCc3ccccn3)o2)cc1`, for which the “viability” value is 87.5%.

As to `O=c1cc(C(F)(F)F)[nH]c2c(C(F)(F)F)cccc12`, the “viability” value was 84.6%.

Regarding `CN(C)CCN1C(=O)c2oc3ccccc3c(=O)c2C1c1cccc(Br)c1` (stereo not given), the “viability” value was 99.8%.

Turning to `O=C(c1cc2ccccc2o1)N1CCN(Cc2ccccc2)CC1`, the “viability” value was 98.5%.

As to `O=C1CCC(=O)N1CNc1ccc(Oc2ccccc2)cc1`, the “viability” value was 108%.
